Test results: PubChem BioAssay (NCI)
Several values for one entry are separate records, joined by “and”; a condition that tells them apart may be missing. Equal values may be shown once. This is part of a sample that, as a whole, favours compounds with a hit. Of some 83,000 tested, about 20% had one in any assay.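 Cell lines were cultured in 96-well plates, exposed to a single compound concentration, and assessed for percent growth 48 hours later.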 Activity calls are given as the source filed them. Rule for the calls: active = growth percent below 10; inactive = the rest.

What was measured:
Test in all cases: NCI-60 one-dose screen, 48 h (100 = growth as untreated, 0 = no growth, -100 = all killed)
Conditions in all cases: 10 µM unless noted
RPMI-8226 leukemia = tested on: RPMI-8226 leukemia
OVCAR-8 ovarian = tested on: OVCAR-8 ovarian
OVCAR-5 ovarian = tested on: OVCAR-5 ovarian
OVCAR-4 ovarian = tested on: OVCAR-4 ovarian
SK-OV-3 ovarian = tested on: SK-OV-3 ovarian
IGROV1 ovarian = tested on: IGROV1 ovarian
OVCAR-3 ovarian = tested on: OVCAR-3 ovarian
HS 578T breast = tested on: HS 578T breast
NCI/ADR-RES ovarian = tested on: NCI/ADR-RES ovarian
SR leukemia = tested on: SR leukemia

`CC(/C=N/N1C(=O)c2ccccc2C1=O)c1ccccc1` (stereo unspecified) was tested, and the growth (RPMI-8226 leukemia) was 97.9% (inactive), the growth (OVCAR-8 ovarian) was 101% (inactive) and the growth (OVCAR-5 ovarian) was 103% (inactive). For the same compound, the growth (OVCAR-4 ovarian) was 112% (inactive), the growth (SK-OV-3 ovarian) was 108% (inactive) and the growth (IGROV1 ovarian) was 98.6% (inactive). The growth (OVCAR-3 ovarian) was 113% (inactive), the growth (HS 578T breast) was 119% (inactive) and the growth (NCI/ADR-RES ovarian) was 113% (inactive).

`CCc1c(CC(=O)O)c2cc(C)ccc2n1Cc1ccc(Cl)cc1` was tested, and the growth (SR leukemia) was 91.5% (inactive) and 146% (inactive), the growth (RPMI-8226 leukemia) was 97.1% (inactive) and the growth (OVCAR-8 ovarian) was 82.9% (inactive) and 100% (inactive). For the same compound, the growth (OVCAR-4 ovarian) was 85.5% (inactive) and 105% (inactive), the growth (SK-OV-3 ovarian) was 97.9% (inactive) and 42.4% (inactive) and the growth (IGROV1 ovarian) was 92.3% (inactive). For the same compound, the growth (OVCAR-3 ovarian) was 93.8% (inactive) and 110% (inactive), the growth (HS 578T breast) was 87.2% (inactive) and 113% (inactive) and the growth (NCI/ADR-RES ovarian) was 98.4% (inactive) and 98.7% (inactive).

`NCCSC(C[N+](=O)[O-])c1ccccc1Cl` (stereo unspecified) was tested, and the growth (RPMI-8226 leukemia) was -22.6% (active), the growth (OVCAR-8 ovarian) was 61% (inactive) and the growth (OVCAR-5 ovarian) was 99.5% (inactive). The growth (OVCAR-4 ovarian) was 102% (inactive), the growth (SK-OV-3 ovarian) was 112% (inactive) and the growth (OVCAR-3 ovarian) was -75.7% (active). The growth (HS 578T breast) was -1.76% (active) and the growth (NCI/ADR-RES ovarian) was 106% (inactive).

`CCCCOc1cc(C(=O)NCCN(CC)CC)c2ccccc2n1` was tested, and the growth (SR leukemia) was 101% (inactive) and 93% (inactive), the growth (RPMI-8226 leukemia) was 85.4% (inactive) and 93.6% (inactive) and the growth (OVCAR-8 ovarian) was 92.9% (inactive) and 81.8% (inactive). For the same compound, the growth (OVCAR-4 ovarian) was 94.2% (inactive) and 101% (inactive), the growth (SK-OV-3 ovarian) was 112% (inactive) and 92.8% (inactive) and the growth (IGROV1 ovarian) was 102% (inactive) and 111% (inactive). For the same compound, the growth (OVCAR-3 ovarian) was 114% (inactive) and 101% (inactive), the growth (HS 578T breast) was 92.3% (inactive) and 128% (inactive) and the growth (NCI/ADR-RES ovarian) was 92.2% (inactive) and 99.3% (inactive).

With `COc1ccc(S(=O)(=O)N2CCOCC2)cc1NC(=O)c1[nH]c(C)c2c1CCCCC2=O` the growth (SR leukemia) was 113% (inactive) and 64.4% (inactive), the growth (RPMI-8226 leukemia) was 104% (inactive) and 21.5% (inactive) and the growth (OVCAR-8 ovarian) was 99.6% (inactive) and 61.7% (inactive). The growth (OVCAR-4 ovarian) was 114% (inactive) and 59.2% (inactive), the growth (SK-OV-3 ovarian) was 103% (inactive) and the growth (IGROV1 ovarian) was 108% (inactive) and 47.1% (inactive). The growth (OVCAR-3 ovarian) was 111% (inactive) and 68% (inactive), the growth (HS 578T breast) was 91.8% (inactive) and 23.1% (inactive) and the growth (NCI/ADR-RES ovarian) was 107% (inactive) and 79.1% (inactive).

For `C1CCCCNCCC1`, the growth (SR leukemia) was 110% (inactive), the growth (RPMI-8226 leukemia) was 99.5% (inactive) and the growth (OVCAR-8 ovarian) was 110% (inactive). For the same compound, the growth (OVCAR-4 ovarian) was 109% (inactive), the growth (SK-OV-3 ovarian) was 117% (inactive) and the growth (IGROV1 ovarian) was 140% (inactive). For the same compound, the growth (OVCAR-3 ovarian) was 112% (inactive), the growth (HS 578T breast) was 110% (inactive) and the growth (NCI/ADR-RES ovarian) was 127% (inactive).

For `Cc1ccc(S(=O)(=O)Nc2nc3ccccc3nc2Nc2ccc3nsnc3c2)cc1`, the growth (SR leukemia) was 71.2% (inactive) and 76.1% (inactive), the growth (RPMI-8226 leukemia) was 27.5% (inactive) and the growth (OVCAR-8 ovarian) was 43.4% (inactive) and 63.3% (inactive). For the same compound, the growth (OVCAR-4 ovarian) was 38.9% (inactive) and 30.7% (inactive), the growth (SK-OV-3 ovarian) was 30.1% (inactive) and 69.2% (inactive) and the growth (IGROV1 ovarian) was 66.3% (inactive) and 41.9% (inactive). For the same compound, the growth (OVCAR-3 ovarian) was 47.8% (inactive) and 35.2% (inactive), the growth (HS 578T breast) was 11.4% (inactive) and the growth (NCI/ADR-RES ovarian) was 62.8% (inactive) and 43.2% (inactive).

With `Oc1ccccc1/C=N\NC(=S)N/N=C/c1ccccc1O` the growth (SR leukemia) was 20% (inactive) and 21.9% (inactive), the growth (RPMI-8226 leukemia) was 29.3% (inactive) and 40.7% (inactive) and the growth (OVCAR-8 ovarian) was 35.6% (inactive) and 23.4% (inactive). For the same compound, the growth (OVCAR-4 ovarian) was 25.7% (inactive), the growth (SK-OV-3 ovarian) was 46.5% (inactive) and 58.9% (inactive) and the growth (IGROV1 ovarian) was 20.9% (inactive) and 34.5% (inactive). For the same compound, the growth (OVCAR-3 ovarian) was 14.1% (inactive) and 23% (inactive), the growth (HS 578T breast) was 98.4% (inactive) and 73.4% (inactive) and the growth (NCI/ADR-RES ovarian) was 13.5% (inactive) and 19.6% (inactive).

For `Cn1cc(-c2cc3c(Nc4ccc(CC(=O)Nc5cc(C(C)(C)C)on5)cc4)ncnc3[nH]2)cn1`, the growth (SR leukemia) was 2.58% (active), the growth (RPMI-8226 leukemia) was -2.19% (active) and -22.3% (active) and the growth (OVCAR-8 ovarian) was 4.54% (active) and 2.06% (active). For the same compound, the growth (OVCAR-4 ovarian) was -12.1% (active) and 5.44% (active), the growth (SK-OV-3 ovarian) was -5.62% (active) and -14.8% (active) and the growth (IGROV1 ovarian) was -12.2% (active) and 2.63% (active). For the same compound, the growth (OVCAR-3 ovarian) was -15.1% (active) and -6.62% (active), the growth (HS 578T breast) was -22.4% (active) and -15.2% (active) and the growth (NCI/ADR-RES ovarian) was 79.5% (inactive) and 80.3% (inactive).

`CC(O)Cn1cnc2c1c(=O)n(C)c(=O)n2C` (stereo unspecified) was tested, and the growth (OVCAR-8 ovarian) was 97.6% (inactive), the growth (OVCAR-5 ovarian) was 125% (inactive) and the growth (OVCAR-4 ovarian) was 96.5% (inactive). The growth (SK-OV-3 ovarian) was 103% (inactive), the growth (IGROV1 ovarian) was 90.6% (inactive) and the growth (OVCAR-3 ovarian) was 108% (inactive). The growth (NCI/ADR-RES ovarian) was 112% (inactive).

With `COc1cc(Nc2nc3ccccc3nc2NS(=O)(=O)c2ccc(NC(=O)c3ccc(C)c(OC)c3)cc2)cc(OC)c1` the growth (SR leukemia) was 31.3% (inactive) and 8.54% (active), the growth (RPMI-8226 leukemia) was 8.4% (active) and the growth (OVCAR-8 ovarian) was 46.6% (inactive) and 5.53% (active). The growth (OVCAR-4 ovarian) was 43.3% (inactive) and -2.71% (active), the growth (SK-OV-3 ovarian) was 49% (inactive) and -44% (active) and the growth (IGROV1 ovarian) was 6.75% (active) and -30.1% (active). For the same compound, the growth (OVCAR-3 ovarian) was 51.6% (inactive) and 6.96% (active), the growth (HS 578T breast) was 3.34% (active) and the growth (NCI/ADR-RES ovarian) was 75.5% (inactive) and 2.39% (active).

For `N#C/C(=C/c1c(O)ccc2ccccc12)C(N)=O`, the growth (RPMI-8226 leukemia) was 88.2% (inactive), the growth (OVCAR-8 ovarian) was 105% (inactive) and the growth (OVCAR-5 ovarian) was 105% (inactive). The growth (OVCAR-4 ovarian) was 92% (inactive), the growth (SK-OV-3 ovarian) was 92.6% (inactive) and the growth (IGROV1 ovarian) was 93.4% (inactive). The growth (OVCAR-3 ovarian) was 90.1% (inactive), the growth (HS 578T breast) was 113% (inactive) and the growth (NCI/ADR-RES ovarian) was 94.6% (inactive).

In the case of `OCc1ccccn1`, the growth (SR leukemia) is reported as 96.9% (inactive), the growth (OVCAR-8 ovarian) is reported as 108% (inactive) and the growth (OVCAR-5 ovarian) is reported as 105% (inactive). For the same compound, the growth (OVCAR-4 ovarian) was 113% (inactive), the growth (SK-OV-3 ovarian) was 117% (inactive) and the growth (IGROV1 ovarian) was 116% (inactive). For the same compound, the growth (OVCAR-3 ovarian) was 112% (inactive), the growth (HS 578T breast) was 106% (inactive) and the growth (NCI/ADR-RES ovarian) was 109% (inactive).

With `CC1=C(/C=C/C(C)=C/C=C/C(C)=C/C(=O)Nc2ccc(O)cc2)C(C)(C)CCC1` the growth (SR leukemia) was -4.85% (active), the growth (OVCAR-8 ovarian) was 65.9% (inactive) and the growth (OVCAR-5 ovarian) was 89.9% (inactive). For the same compound, the growth (OVCAR-4 ovarian) was 44.3% (inactive), the growth (SK-OV-3 ovarian) was 69.3% (inactive) and the growth (IGROV1 ovarian) was -0.235% (active). For the same compound, the growth (OVCAR-3 ovarian) was 27.8% (inactive) and the growth (HS 578T breast) was 63.3% (inactive).

`Fc1ccccc1Nc1n[nH]c(=S)s1` was tested, and the growth (RPMI-8226 leukemia) was 110% (inactive), the growth (OVCAR-8 ovarian) was 103% (inactive) and the growth (OVCAR-5 ovarian) was 99.2% (inactive). For the same compound, the growth (OVCAR-4 ovarian) was 122% (inactive), the growth (SK-OV-3 ovarian) was 110% (inactive) and the growth (IGROV1 ovarian) was 126% (inactive). The growth (OVCAR-3 ovarian) was 107% (inactive), the growth (HS 578T breast) was 107% (inactive) and the growth (NCI/ADR-RES ovarian) was 115% (inactive).
